Source: PubChem BioAssay (NCATS)
Where “and” joins values, the source holds several entries; their conditions need not be identical. Identical values can stand only once. Inconclusive results are not listed. Calls of active or inactive are those of the source. Calls come from the whole dose curve; as a rule, active = well fitted curve in the direction sought with a large enough effect; inconclusive = small, poorly fitted or top-dose-only effect, or another doubt; inactive = no such curve, though single readings can be large; an effect the other way counts as inactive or inconclusive.

Test: Confirmatory qHTS for small molecule stabilizers of the endoplasmic reticulum resident proteome: Secreted ER Calcium Modulated Protein (SERCaMP) assay (AID 1508628); note: nearly all actives have a fitted effect of over 40% in size;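 for activity change, negative = decrease: SH-SY5Y cells given compound 16 h then thapsigargin 100 nM for 4 h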
Conditions: SERCaMP secreted luciferase ER calcium/proteostasis reporter; series mostly up to 76.3 µM; activity change, negative = decrease: at the top concentration
Outline: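 We seeded SH-SY5Y-GLuc-SERCaMP cells, added compounds (three concentrations in the primary run, eleven up to 76.6 uM in confirmation), incubated 16 h, depleted ER calcium with thapsigargin, and read luciferase 4 h later.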
% is set by controls: 0 for no effect and ±100 for the full control effect; potency is the fitted concentration of half-maximal effect.

| SMILES | activity change, negative = decrease | Potency |
| --- | --- | --- |
| O=C(O)c1cc(=O)c2c(OCC(O)COc3cccc4oc(C(=O)O)cc(=O)c34)cccc2o1 | -0.733% (inactive) |  |
| CN1CCC(=C2c3ccccc3CCc3sccc32)CC1 |  | 25.1 µM (active) |
| C[C@H](Cc1ccc(O)c(O)c1)[C@@H](C)Cc1ccc(O)c(O)c1 |  | 7.94 µM (active) |
| CN(C)c1ccc(O)c2c1C[C@H]1C[C@H]3[C@H](N(C)C)C(=O)C(C(N)=O)=C(O)[C@@]3(O)C(=O)C1=C2O | 14.7% (inactive) |  |
| Cc1cc(O)c2c(c1)C(=O)c1cc(O)cc(O)c1C2=O |  | 14.1 µM (active) |
| CCN(CC)C(=S)SSC(=S)N(CC)CC | 6.08% (inactive) |  |
| O=C(O)c1cccc(-c2noc(-c3ccccc3F)n2)c1 | -25.6% (inactive) |  |
| O=c1cc(N2CCOCC2)oc2c(-c3ccccc3)cccc12 |  | inactive |

Test: Cell Viability qHTS for small molecule stabilizers of the endoplasmic reticulum resident proteome (AID 1508629);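 note: compound exposure about 46 h in total before the viability read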;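 for max response: human SH-SY5Y neuroblastoma cells carrying the GLuc-SERCaMP reporter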
Conditions: cell viability counter-screen, 100 nM thapsigargin for final 4 h

| SMILES | max response | Potency |
| --- | --- | --- |
| O=C(O)c1cc(=O)c2c(OCC(O)COc3cccc4oc(C(=O)O)cc(=O)c34)cccc2o1 | 17.9% (inactive) |  |
| O=C(O)c1cn(-c2ccc(F)cc2)c2cc(N3CCNCC3)c(F)cc2c1=O | 19.2% (inactive) and 20.4% (inactive) |  |
| Cc1cccc(C)c1OCC(=O)N[C@@H](Cc1ccccc1)[C@@H](O)C[C@H](Cc1ccccc1)NC(=O)[C@H](C(C)C)N1CCCNC1=O | -5.9% (inactive) |  |
| C[C@H](Cc1ccc(O)c(O)c1)[C@@H](C)Cc1ccc(O)c(O)c1 | -16.2% (inactive) |  |
| COC(=O)C1=C(C)NC(C)=C(C(=O)OCCCN2CCC(c3ccccc3)(c3ccccc3)CC2)C1c1cccc([N+](=O)[O-])c1 (stereo not given) |  | 28.2 µM (active) |
| CN(C)c1ccc(O)c2c1C[C@H]1C[C@H]3[C@H](N(C)C)C(=O)C(C(N)=O)=C(O)[C@@]3(O)C(=O)C1=C2O | 11.6% (inactive) |  |
| O=c1cc(N2CCOCC2)oc2c(-c3ccccc3)cccc12 | -28.5% (inactive) |  |
